# Data as given in PubChem BioAssay (Tox21).
# Several values for one entry are separate records, joined by “and”; a condition that tells them apart may be missing. Identical values can stand only once. Records with an inconclusive call do not appear. A call without a number means that no potency is given here. The source holds several records for some structures; these can differ, active in one and inactive in another. Activity calls are given as the source filed them. Unless noted, calls follow the shape of the dose curve; as a rule, active = well fitted curve in the direction sought with a large enough effect in the repeat runs; inconclusive = weak or mixed curves; inactive = no such curve, though single readings can be large; an effect the other way counts as inactive or inconclusive.
# Columns and labels:
# [1] = qHTS RealTime-Glo MT Cell Viability Assay in HepG2 cells - 16 hour (AID 1224885); also: nearly all actives have a fitted effect of over 50% in size
# Outline: (§1)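 HepG2 suspension premixed with RealTime-Glo reagents is plated at 600 cells per well and left 5 h at 37 C/5% CO2. Compounds in DMSO then go in, and bioluminescence reflecting viable cell number is recorded over 40 h.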
# [2] = qHTS RealTime-Glo MT Cell Viability Assay in HEK293 cells - 24 hour (AID 1224886); also: top concentration of the series differs between compounds; nearly all actives have a fitted effect of over 50% in size
# Outline: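 Reads taken at 0, 8, 16, 24, 32 and 40 h from the same wells. HEK293 cells (600/well) carried RealTime-Glo reagents from seeding, with compound added after a 5 h settle at 37 C.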
# [3] = qHTS RealTime-Glo MT Cell Viability Assay in HEK293 cells - 8 hour (AID 1224887); also: top concentration of the series differs between compounds; nearly all actives have a fitted effect of over 50% in size
# Outline: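 Measured as luminescence from the same continuously cultured HEK293 wells at successive time points (0, 8, 16, 24, 32, 40 h) after compound addition. Reagent present from seeding; dosing at 5 h; incubation 37 C.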
# [4] = A CellTox Green Cytotoxicity Assay to monitor cytotoxicity in HEK293 cells - 16 hour (AID 1224888); also: nearly all actives have a fitted effect of over 35% in size
# Outline: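 Homogeneous no-lysis format: HEK293 cell suspension mixed with CellTox Green reagent, seeded, incubated 5 h at 37 C/5% CO2, then dosed by pintool with compound in DMSO.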
# [5] = qHTS RealTime-Glo MT Cell Viability Assay in HepG2 cells - 0 hour (AID 1224889); also: nearly all actives have a fitted effect of over 50% in size
# Outline: as §1
# [6] = A CellTox Green Cytotoxicity Assay to monitor cytotoxicity in HepG2 cells - 8 hour (AID 1224890); also: nearly all actives have a fitted effect of over 45% in size; also: potency is read from the fitted curve at half-maximal effect
# Outline: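 Fluorescent DNA-binding dye, 600 HepG2 cells/well, 5 h preincubation then compound in DMSO; same plates read at 0–40 h, 37 C.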
# [7] = qHTS assay to identify small molecule antagonists of the estrogen receptor alpha (ER-alpha) signaling pathway using the BG1 cell line in the presence of 0.1 nM 17-beta-estradiol - cell viability counter screen (AID 1259241); also: nearly all actives have a fitted effect of over 40% in size; also: potency is read from the fitted curve at half-maximal effect
# Outline: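 VM7Luc4E2 cells (endogenous ER-alpha, 4×ERE-luciferase), hormone-starved 5 days in charcoal-stripped FBS, were treated with compounds plus 0.1 nM 17beta-estradiol for 22 hr at 37C; viability read in same wells as CellTiter-Fluor live-cell protease fluorescence.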
# [8] = qHTS assay to identify small molecule antagonists of the androgen receptor (AR) signaling pathway using the MDA cell line in the presence of 0.5 nM R1881 - cell viability counter screen (AID 1259242); also: nearly all actives have a fitted effect of over 45% in size
# Outline: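 Human breast carcinoma MDA-kb2 cells, cultured without CO2, receive compounds alongside 0.5 nM (final) R1881 agonist. After 16 hr at 37C, viability is taken as live-cell protease signal.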
# [9] = qHTS assay to identify small molecule phospholipidosis (PLD) inducers (AID 1259344; active = well fitted curve in the direction sought with a large enough effect; an effect the other way counts as inactive or inconclusive)
# Outline: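 Accumulated phospholipid, stained red by LipidTOX during 24 h compound treatment of HepG2 cells at 37 C, is quantified from images as pit number and intensity, normalised per cell using Hoechst-stained nuclei.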
# [10] = qHTS assay to identify small molecule HDAC inhibitors (AID 1259364);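 also: wild-type HCT-116 cells with endogenous class I/II HDAC activity; top concentration of the series differs between compounds; nearly all actives have a fitted effect of over 45% in size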
# Outline: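 After a 2 hr compound incubation (37C, 5% CO2), HCT-116 cells seeded at 1,500/well the day before received HDAC-Glo reagent; signal read as luminescence after 30 min at room temperature.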
# [11] = qHTS assay to identify small molecule HDAC inhibitors - cell viability counter screen (AID 1259365)
# Outline: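 Wild-type HCT-116 cells were seeded at 1,500 per well, incubated overnight at 37 C, then exposed to compounds in DMSO for 2hr. Viability was read by CellTiter-Glo luminescence after 30min at room temperature.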
# [12] = qHTS assay to identify small molecule agonists of the sonic hedgehog signaling (Shh) pathway - cell viability counter screen (AID 1259366); also: nearly all actives have a fitted effect of over 50% in size; also: potency is read from the fitted curve at half-maximal effect
# Outline: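 NIH/3T3-derived 3T3 Gli1-Luc cells (stable Gli1-responsive firefly luciferase reporter) were seeded, rested 4 hr at 37 C/5% CO2, then exposed to compounds in DMSO for 24 hr; viability was read by CellTiter-Fluor fluorescence in the same wells.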
# [13] = qHTS assay to identify small molecule agonists of the sonic hedgehog signaling (Shh) pathway (AID 1259368; calls by dose curve; also: series mostly up to about 92 µM; nearly all actives have a fitted effect of over 15% in size)
# Outline: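 Stable NIH/3T3 Gli1-Luc reporter clone; 24 hr cpd exposure after a 4 hr settling period; luminescence endpoint.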
# [14] = qHTS assay to identify small molecule antagonists of the sonic hedgehog signaling (Shh) pathway (AID 1259369; calls by dose curve; also: nearly all actives have a fitted effect of over 45% in size)
# Outline: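 Gli1 transcriptional reporter (firefly Luc) in NIH/3T3 background, conditioned-medium activated. 24hr exposure, luminescence endpoint.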
# [15] = target: Estrogen receptor beta (Homo sapiens) (UniProt Q92731); assay: qHTS assay to identify small molecule agonists of the estrogen receptor beta (ER-beta) signaling pathway (AID 1259377; active = well fitted activation curve with a large enough effect in the signal ratio in the repeat runs, not every such curve was filed as active; the % refers to the signal ratio)
# Sequence of Estrogen receptor beta (Homo sapiens) (Q92731 whole entry, looked up): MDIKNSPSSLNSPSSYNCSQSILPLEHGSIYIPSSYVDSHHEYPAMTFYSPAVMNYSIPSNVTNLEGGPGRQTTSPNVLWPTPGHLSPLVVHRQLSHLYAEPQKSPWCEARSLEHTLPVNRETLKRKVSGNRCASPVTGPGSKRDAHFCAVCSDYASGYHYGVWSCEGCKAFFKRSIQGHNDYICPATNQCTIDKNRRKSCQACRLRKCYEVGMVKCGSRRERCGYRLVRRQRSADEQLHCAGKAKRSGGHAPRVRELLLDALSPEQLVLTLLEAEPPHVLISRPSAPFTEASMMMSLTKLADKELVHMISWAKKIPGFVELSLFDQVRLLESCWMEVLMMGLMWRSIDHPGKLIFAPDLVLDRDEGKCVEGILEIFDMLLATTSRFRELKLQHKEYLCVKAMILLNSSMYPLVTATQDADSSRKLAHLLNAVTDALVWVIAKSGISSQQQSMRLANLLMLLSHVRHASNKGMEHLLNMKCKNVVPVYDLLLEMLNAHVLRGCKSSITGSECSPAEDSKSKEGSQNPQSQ
# Outline: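 ER-beta-UAS-bla HEK293T (GripTite) cells carrying a UAS-driven beta-lactamase reporter, in medium with 2% charcoal-stripped FBS, were exposed to compounds for 16 hr at 37C; LiveBLAzer B/G FRET substrate was then added and fluorescence read after 2 hours at room temperature.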
# [16] = target: Estrogen receptor beta (Homo sapiens) (UniProt Q92731); assay: qHTS assay to identify small molecule antagonists of the estrogen receptor beta (ER-beta) signaling pathway (AID 1259378; active = well fitted inhibition curve with a large enough effect in the signal ratio in the repeat runs, not every such curve was filed as active; the % refers to the signal ratio; also: potency is read from the fitted curve at half-maximal effect)
# Outline: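 Antagonist mode: compounds added to beta-lactamase reporter HEK293T ER-beta-UAS cells stimulated with E2 (1nM final), 16 hr at 37C. LiveBLAzer B/G FRET substrate, 2 hours room temperature, fluorescence read-out.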
# [17] = qHTS assay to identify small molecule agonists of the androgen receptor (AR) signaling pathway in the presence of an antagonist - cell viability counter screen (AID 1259379); also: nearly all actives have a fitted effect of over 25% in size; also: potency is read from the fitted curve at half-maximal effect
# Outline: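 Counter screen for cell viability run in parallel with the AR agonist-mode luciferase assay. MDA-kb2 cells were co-treated with nilutamide (3.0uM final) and compounds, then incubated 16 hr at 37C, and CellTiter-Fluor fluorescence was measured.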
# [18] = target: Androgen receptor (Homo sapiens) (UniProt P10275); assay: qHTS assay to identify small molecule antagonists of the androgen receptor (AR) signaling pathway using the MDA cell line in the presence of 0.5 nM R1881 (AID 1259243); also: nearly all actives have a fitted effect of over 50% in size
# Sequence of Androgen receptor (Homo sapiens) (P10275 whole entry, looked up): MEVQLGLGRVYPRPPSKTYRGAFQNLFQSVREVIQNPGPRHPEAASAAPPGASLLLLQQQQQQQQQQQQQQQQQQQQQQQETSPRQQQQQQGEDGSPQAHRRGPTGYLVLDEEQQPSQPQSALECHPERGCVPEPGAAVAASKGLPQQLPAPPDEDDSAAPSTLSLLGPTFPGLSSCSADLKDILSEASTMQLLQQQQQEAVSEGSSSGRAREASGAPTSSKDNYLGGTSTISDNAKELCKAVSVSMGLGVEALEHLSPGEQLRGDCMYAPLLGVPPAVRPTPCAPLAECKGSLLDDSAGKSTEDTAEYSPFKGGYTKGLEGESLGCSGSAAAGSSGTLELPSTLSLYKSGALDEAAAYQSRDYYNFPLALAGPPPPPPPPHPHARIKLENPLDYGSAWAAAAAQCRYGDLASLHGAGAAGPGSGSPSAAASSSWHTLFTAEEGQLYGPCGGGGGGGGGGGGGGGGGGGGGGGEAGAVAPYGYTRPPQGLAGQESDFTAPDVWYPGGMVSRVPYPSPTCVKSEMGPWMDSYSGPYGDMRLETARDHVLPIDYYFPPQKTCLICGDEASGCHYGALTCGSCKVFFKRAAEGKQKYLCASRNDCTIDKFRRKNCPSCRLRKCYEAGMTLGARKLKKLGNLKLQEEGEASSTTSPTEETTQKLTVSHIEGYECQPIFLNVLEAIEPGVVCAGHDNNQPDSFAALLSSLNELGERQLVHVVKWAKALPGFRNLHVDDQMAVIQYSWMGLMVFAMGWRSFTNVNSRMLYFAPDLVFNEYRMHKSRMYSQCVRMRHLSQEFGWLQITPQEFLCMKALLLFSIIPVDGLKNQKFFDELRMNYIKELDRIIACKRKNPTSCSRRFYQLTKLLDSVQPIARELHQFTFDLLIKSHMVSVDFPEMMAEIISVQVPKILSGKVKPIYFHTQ
# Outline: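 Cells: MDA-kb2 (MMTV-luc). Stimulus: 0.5 nM R1881. Time: 16 hr, 37C, no CO2. Detection: ONE-Glo luminescence after 30 min at RT.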
# [19] = qHTS assay to identify small molecule antagonists of the sonic hedgehog signaling (Shh) pathway - cell viability counter screen (AID 1259367); also: nearly all actives have a fitted effect of over 55% in size; also: potency is read from the fitted curve at half-maximal effect
# Outline: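 CellTiter-Fluor signal in conditioned medium-stimulated 3T3 Gli1-Luc cells, 23 hr compound exposure, 37C.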
SMILES,outcome [1],Potency [2],Potency [3],outcome [4],Potency [5],Potency [6],Potency [7],outcome [8],outcome [9],Potency [10],outcome [11],Potency [12],outcome [13],Potency [14],Potency [15],Potency [16],Potency [17],Potency [18],Potency [19]
CCCCC(CC)COC(=O)C(C#N)=C(c1ccccc1)c1ccccc1 (stereo unspecified),inactive,inactive,inactive,inactive,inactive,inactive,inactive,inactive,inactive,inactive,inactive,inactive,inactive,inactive,inactive,19.3 µM (active),inactive,–,–
Nc1cc([N+](=O)[O-])ccc1O,inactive,inactive,inactive,inactive,inactive,inactive,48.6 µM (active),–,–,inactive,inactive,48.6 µM (active),inactive,inactive,–,–,48.6 µM (active) and 54.2 µM (active),inactive,–
CCC(O)OCCCOC (stereo unspecified),inactive,inactive,inactive,inactive,inactive,inactive,inactive,inactive,–,inactive,inactive,22.2 µM (active) and inactive,inactive,inactive,inactive,inactive,inactive,–,28 µM (active) and inactive
Cc1ccc(S(N)(=O)=O)cc1,inactive,inactive,inactive,inactive,inactive,inactive,inactive,inactive,–,inactive,inactive,inactive,–,inactive,–,–,inactive,–,inactive
O=c1[nH]c(=O)n([C@H]2CCCO2)cc1F,inactive,inactive,inactive,inactive,inactive,inactive,inactive,inactive,inactive,inactive,inactive,inactive,inactive,inactive,–,inactive,inactive,–,–
CC(C)CC(=O)CC(C)C,inactive,inactive,inactive,inactive,inactive,inactive,inactive,inactive,–,inactive,inactive,inactive,inactive,inactive,inactive,inactive,inactive,–,inactive
CCCC(C)=O,inactive,inactive,inactive,inactive,inactive,inactive,inactive,inactive,–,inactive,inactive,inactive,inactive,inactive,–,–,inactive,–,inactive
CCCCC(CC)COC(=O)CS (stereo unspecified),inactive,inactive,inactive,inactive,inactive,inactive,inactive,inactive,–,inactive,inactive,inactive,inactive,inactive,–,–,inactive,–,inactive
CN(C)CCOCCN(C)C,inactive,inactive,inactive,inactive,inactive,inactive and 49 µM (active),inactive,inactive,–,inactive,inactive,inactive,–,inactive,inactive,inactive,inactive,–,inactive
